Laboratory results from PubChem BioAssay (NCATS).
Values without a mark were called inactive. Results filed as inconclusive are left out. Activity calls are given as the source filed them. Unless noted, calls come from the whole dose curve; as a rule, active = well fitted curve in either direction with a large enough effect (not every such curve was filed as active); inconclusive = small, poorly fitted or top-dose-only effect, or another doubt; inactive = flat fitted curve, though single readings scatter.

Key:
[1] = target: Lysosomal acid glucosylceramidase (Homo sapiens) (UniProt P04062); assay: Glucocerebrosidase-p2 (AID 348; in the data active = potency below about 10 µM; note: potency is the fitted concentration of half-maximal effect); conditions: purified GBA, blue fluorogenic substrate, 40 min
Sequence of Lysosomal acid glucosylceramidase (Homo sapiens) (P04062 whole entry, looked up): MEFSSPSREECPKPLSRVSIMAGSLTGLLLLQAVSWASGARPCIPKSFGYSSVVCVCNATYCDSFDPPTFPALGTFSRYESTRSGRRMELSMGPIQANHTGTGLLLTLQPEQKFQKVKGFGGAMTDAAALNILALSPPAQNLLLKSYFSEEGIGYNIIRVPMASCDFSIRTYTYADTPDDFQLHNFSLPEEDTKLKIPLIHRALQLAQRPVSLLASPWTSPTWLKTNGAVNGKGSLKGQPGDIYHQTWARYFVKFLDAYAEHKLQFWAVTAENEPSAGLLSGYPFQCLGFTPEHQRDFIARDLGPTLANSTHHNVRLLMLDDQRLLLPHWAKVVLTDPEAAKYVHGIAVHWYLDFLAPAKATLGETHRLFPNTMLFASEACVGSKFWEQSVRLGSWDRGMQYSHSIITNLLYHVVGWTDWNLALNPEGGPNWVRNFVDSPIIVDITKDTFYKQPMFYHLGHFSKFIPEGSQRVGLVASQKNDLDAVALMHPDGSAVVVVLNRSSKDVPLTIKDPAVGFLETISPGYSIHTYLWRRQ
How it was run: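 Compounds titrated from 0.6 nM upwards against 0.2 nM enzyme in pH 5.9 citric acid/KH2PO4, taurocholate, tween-20; blue fluorogenic substrate 80 uM, 40 min room temperature, stopped and read Ex 365/Em 440 for AC50.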

[2] = AP1 Signaling Pathway (AID 357); conditions: ME-180 AP-1-bla reporter, EGF-induced, beta-lactamase ratio, 5 h; at 7.69 µM (top of the series) unless noted; note: % is set by controls: 0 for no effect and ±100 for the full control effect
How it was run: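 Cells are seeded overnight, exposed to compound titrations and an EC50 level of EGF for 5 hours at 37 °C, then loaded with CCF4 dye for 2.5 hours. Beta-lactamase activity under the AP-1 element is read as a blue/green ratio.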

[3] = NFAT Signaling Pathway (AID 444); conditions: Jurkat NFAT-bla M1, carbachol, beta-lactamase ratio, 5 h; at 7.69 µM (top of the series) unless noted;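 note: carbachol stimulus at about its EC50 of 1 µM final; % is set by controls: 0 for no effect and ±100 for the full control effect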
How it was run: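 Jurkat cells carrying an NFAT-driven β-lactamase reporter and co-transfected muscarinic M1 receptor were treated with compound plus carbachol (1 uM final, an EC50 level) for 5 h at 37 °C. CCF4 loading followed for 1 h at RT; 460/530 nm ratio gave %activity.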

[4] = Stat Signaling Pathway (AID 446); conditions: ME-180 SIE beta-lactamase reporter, IL-6 stimulated, 5 h; at 7.69 µM (top of the series) unless noted;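 note: ME-180 cervical cancer cells given 40 pM IL-6 alongside compound; SIE-controlled beta-lactamase reporter measured as 460/530 nm FRET emission ratio; % is set by controls: 0 for no effect and ±100 for the full control effect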
How it was run: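 ME-180 SIE-bla cells; overnight plating; cpd + IL-6 40 pM, 5 h, 37 C; LiveBLAzer 2.5 h RT; 460/530 nm emission ratio. Normalized to 300 pM IL-6 and 125 nM JAK inhibitor controls.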

[5] = target: Glucocorticoid receptor (Homo sapiens) (UniProt P04150); assay: GR-GFP Redistribution (AID 450;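 active = compounds whose dose series gives a full or clear partial fitted curve of increased nuclear translocation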; note: potency is the fitted concentration of half-maximal effect); conditions: U2OS GR-GFP nuclear translocation, laser cytometry, 2 h
Sequence of Glucocorticoid receptor (Homo sapiens) (P04150 whole entry, looked up, the tested form may be a part): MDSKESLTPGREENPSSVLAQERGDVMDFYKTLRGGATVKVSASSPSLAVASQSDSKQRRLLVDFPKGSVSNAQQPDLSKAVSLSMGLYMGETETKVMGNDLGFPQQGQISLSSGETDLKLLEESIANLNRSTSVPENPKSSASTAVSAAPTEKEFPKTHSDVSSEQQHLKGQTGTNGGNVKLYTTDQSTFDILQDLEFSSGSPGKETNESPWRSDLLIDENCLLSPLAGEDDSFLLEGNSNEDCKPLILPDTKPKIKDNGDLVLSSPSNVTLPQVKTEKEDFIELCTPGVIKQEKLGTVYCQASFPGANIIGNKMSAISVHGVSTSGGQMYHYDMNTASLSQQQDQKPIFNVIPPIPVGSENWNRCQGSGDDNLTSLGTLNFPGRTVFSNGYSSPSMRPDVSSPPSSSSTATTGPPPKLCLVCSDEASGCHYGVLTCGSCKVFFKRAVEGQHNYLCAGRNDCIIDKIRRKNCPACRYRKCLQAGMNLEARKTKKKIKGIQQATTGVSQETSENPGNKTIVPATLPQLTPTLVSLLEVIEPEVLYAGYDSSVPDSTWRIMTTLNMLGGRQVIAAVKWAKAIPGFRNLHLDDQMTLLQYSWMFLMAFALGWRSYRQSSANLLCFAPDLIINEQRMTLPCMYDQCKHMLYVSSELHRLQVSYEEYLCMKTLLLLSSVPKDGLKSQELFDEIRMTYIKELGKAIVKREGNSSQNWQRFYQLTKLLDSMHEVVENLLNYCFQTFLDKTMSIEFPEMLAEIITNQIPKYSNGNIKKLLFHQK

[6] = target: Glucocorticoid receptor (Homo sapiens) (UniProt P04150); assay: GR-EFC Redistribution (AID 451; calls by dose curve; note: potency is the fitted concentration of half-maximal effect); conditions: CHO-K1 GR-EFC translocation, beta-gal luminescence, 2 h
How it was run: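 CHO-K1 cells stably expressing nuclear-localized β-gal enzyme acceptor and GR fused C-terminally to the enzyme donor fragment; ligand-driven nuclear translocation restores β-gal by complementation. Compounds titrated up to 46 uM final, 2 h at 37 °C; luminescence read.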

[7] = target: 3',5'-cyclic-AMP phosphodiesterase 4B (Homo sapiens) (UniProt Q07343); assay: qHTS Assay for Inhibitors of PDE-IV (AID 607; active = well fitted activation curve with a large enough effect in the main read-out, with a control signal flat, not every such curve was filed as active; note: % of control where 0% means no effect); conditions: HEK293 ACTOne CNG channel cells, membrane potential fluorescence; series mostly up to 22.9 µM
Sequence of 3',5'-cyclic-AMP phosphodiesterase 4B (Homo sapiens) (Q07343 whole entry, looked up): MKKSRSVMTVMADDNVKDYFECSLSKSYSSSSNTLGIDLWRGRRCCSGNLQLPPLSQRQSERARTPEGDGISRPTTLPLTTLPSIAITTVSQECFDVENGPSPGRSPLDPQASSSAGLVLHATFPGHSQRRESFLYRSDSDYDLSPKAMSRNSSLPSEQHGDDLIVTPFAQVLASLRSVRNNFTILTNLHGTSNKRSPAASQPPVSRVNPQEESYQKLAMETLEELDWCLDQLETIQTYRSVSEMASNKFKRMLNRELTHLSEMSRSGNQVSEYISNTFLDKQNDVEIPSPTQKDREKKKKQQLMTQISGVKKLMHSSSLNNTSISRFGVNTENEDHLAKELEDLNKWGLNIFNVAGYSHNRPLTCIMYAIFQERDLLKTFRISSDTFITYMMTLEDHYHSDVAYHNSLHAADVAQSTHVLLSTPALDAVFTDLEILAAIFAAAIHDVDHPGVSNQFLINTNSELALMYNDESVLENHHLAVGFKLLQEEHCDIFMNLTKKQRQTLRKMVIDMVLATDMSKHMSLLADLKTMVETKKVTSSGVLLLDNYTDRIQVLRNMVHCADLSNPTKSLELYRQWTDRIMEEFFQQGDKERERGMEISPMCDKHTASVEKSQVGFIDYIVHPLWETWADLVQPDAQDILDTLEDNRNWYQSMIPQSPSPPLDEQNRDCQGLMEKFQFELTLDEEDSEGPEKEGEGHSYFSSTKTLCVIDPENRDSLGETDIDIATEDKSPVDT
How it was run: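 ACTOne HEK293 cells carry a modified cAMP-gated CNG channel and express endogenous PDE4; plated 1000 cells/well, compounds up to 22.9 uM final. Membrane-potential dye fluorescence (ex 535/em 590) was read; parental cells received 10 uM forskolin + 100 uM RO 20-1724.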

[8] = Primary qHTS for small molecule stabilizers of the endoplasmic reticulum resident proteome: Secreted ER Calcium Modulated Protein (SERCaMP) assay (AID 1508630; active = well fitted curve in the direction sought with a large enough effect; an effect the other way counts as inactive or inconclusive; note: % is set by controls: 0 for no effect and ±100 for the full control effect); conditions: SH-SY5Y GLuc-SERCaMP (Gaussia luciferase released on ER calcium loss) secretion, thapsigargin, luminescence; series mostly up to 38.4 µM
How it was run: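 GLuc-SERCaMP-expressing SH-SY5Y cells, pretreated 16 h with compound, are challenged with thapsigargin to empty ER calcium stores; after 4 h, coelenterazine is added directly to the medium and luminescence is imaged.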

[9] = target: Mitogen-activated protein kinase 10 (Mus musculus) (UniProt Q61831); assay: JNK3 AlphaScreen Assay (AID 530); conditions: JNK3 lysate, c-Jun phosphorylation; series mostly up to 57.1 µM
How it was run: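 JNK3 came from HepG2 lysates pre-activated with IL-1beta and TNF-alpha and phosphorylated biotinylated GST-cJun (1-79) at 10 uM ATP, pH 7.6, room temperature. Compounds were titrated. AlphaScreen signal used anti-phospho-cJun (Ser73) antibody.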

[10] = target: Cytochrome P450 3A4 (Homo sapiens) (UniProt P08684); assay: qHTS Assay for Activators of Cytochrome P450 3A4 (AID 885; active = well fitted curve in the direction sought with a large enough effect; an effect the other way counts as inactive or inconclusive; note: nearly all actives have a fitted effect of over 65% in size; note: potency is the fitted concentration of half-maximal effect); conditions: recombinant CYP3A4, Luciferin-PPXE luminescence, 60 min; series mostly up to 57.1 µM
Sequence of Cytochrome P450 3A4 (Homo sapiens) (P08684 whole entry, looked up): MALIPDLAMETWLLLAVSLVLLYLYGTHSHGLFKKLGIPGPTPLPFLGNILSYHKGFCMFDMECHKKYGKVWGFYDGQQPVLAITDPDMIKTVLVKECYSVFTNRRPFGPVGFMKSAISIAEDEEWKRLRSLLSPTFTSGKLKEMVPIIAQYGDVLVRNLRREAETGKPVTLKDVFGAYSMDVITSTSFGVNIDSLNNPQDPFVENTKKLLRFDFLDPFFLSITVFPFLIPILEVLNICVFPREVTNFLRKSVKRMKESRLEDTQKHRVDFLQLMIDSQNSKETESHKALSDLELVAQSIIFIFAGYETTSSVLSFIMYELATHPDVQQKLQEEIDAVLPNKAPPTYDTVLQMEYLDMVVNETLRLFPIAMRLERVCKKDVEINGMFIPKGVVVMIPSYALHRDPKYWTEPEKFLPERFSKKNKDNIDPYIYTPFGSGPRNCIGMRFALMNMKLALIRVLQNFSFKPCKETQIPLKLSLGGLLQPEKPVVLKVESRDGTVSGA
How it was run: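 20nM CYP3A4 + 25uM Luciferin-PPXE (=KM), 200mM KPO4; cpd 10 min RT; NADPH regen, 60 min RT; stop w/ detection buffer, 20 min; luminescence. Normalized to 57 uM ketoconazole.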

[11] = qHTS Assay for Identification of Small Molecule Agonists for Hypoxia Response Element Signaling Pathway (AID 914; active = well fitted activation curve with a large enough effect in the signal ratio, with a control signal flat, not every such curve was filed as active; the % refers to the signal ratio; note: % of control where 0% means no effect); conditions: ME-180 (cervical carcinoma) HRE-bla reporter, beta-lactamase ratio, CoCl2, 17 h; activation: hits give high values
How it was run: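 Compounds in a titration series were added to ME-180 reporter cells alongside an EC50 level of CoCl2. After 17 hours, beta-lactamase activity was read as the 460nm/530nm emission ratio of CCF4, giving AC50 values.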

[12] = target: Cytochrome P450 3A4 (Homo sapiens) (UniProt P08684); assay: qHTS Assay for Inhibitors and Substrates of Cytochrome P450 3A4 (AID 884; active = well fitted curve in the direction sought with a large enough effect; an effect the other way counts as inactive or inconclusive; note: nearly all actives have a fitted effect of over 50% in size; note: potency is the fitted concentration of half-maximal effect); conditions: recombinant CYP3A4, Luciferin-PPXE luminescence; series mostly up to 57.1 µM
How it was run: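 20 nM human CYP3A4 with 25 uM Luciferin-PPXE (at KM) in 200 mM KPO4, preincubated 10 min with compound; NADPH regeneration started a 60 min RT reaction. Luciferin detected by luminescence, normalized to 57 uM ketoconazole as full inhibition.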

[13] = target: Cytochrome P450 2D6 (Homo sapiens) (UniProt P10635); assay: qHTS Assay for Inhibitors and Substrates of Cytochrome P450 2D6 (AID 891; active = well fitted curve in the direction sought with a large enough effect; an effect the other way counts as inactive or inconclusive; note: potency is the fitted concentration of half-maximal effect; nearly all actives have a fitted effect of over 60% in size); conditions: recombinant CYP2D6, luciferin-ME EGE luminescence; series mostly up to 57.1 µM
Sequence of Cytochrome P450 2D6 (Homo sapiens) (P10635 whole entry, looked up): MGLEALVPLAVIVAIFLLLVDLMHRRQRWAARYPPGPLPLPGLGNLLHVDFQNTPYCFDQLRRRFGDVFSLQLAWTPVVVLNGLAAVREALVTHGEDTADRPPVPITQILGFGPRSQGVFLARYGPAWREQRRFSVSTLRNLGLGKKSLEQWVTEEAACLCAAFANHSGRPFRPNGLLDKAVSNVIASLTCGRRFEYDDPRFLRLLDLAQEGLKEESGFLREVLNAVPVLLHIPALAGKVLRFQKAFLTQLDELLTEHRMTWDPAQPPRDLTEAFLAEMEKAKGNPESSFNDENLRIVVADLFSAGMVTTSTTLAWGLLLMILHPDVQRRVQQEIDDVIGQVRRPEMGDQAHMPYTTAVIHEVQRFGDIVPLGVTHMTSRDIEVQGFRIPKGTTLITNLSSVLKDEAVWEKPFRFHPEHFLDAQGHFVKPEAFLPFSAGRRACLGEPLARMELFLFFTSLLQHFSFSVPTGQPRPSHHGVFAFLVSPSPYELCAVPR
How it was run: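 Human CYP2D6 (5 nM) with 30 uM Luciferin-ME EGE (at Km) in 100 mM KPO4, compound preincubated 10 min, then NADPH regeneration system for 60 min at room temperature. Luciferin read by luminescence; normalized to 1.43 uM quinidine.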

Structure (SMILES)	Potency [1]	activity change, negative = inhibition [2]	activity change, negative = inhibition [3]	activity, negative = inhibition [4]	Potency [5]	Potency [6]	Potency [7]	outcome [8]	Potency [9]	Potency [10]	activation [11]	Potency [12]	Potency [13]
O=c1c(-c2ccc(F)c(F)c2)nc2cncnc2n1Cc1ccc(F)cc1	> 11.4 µM	2.91%	-2.88%	1.58%	> 9.22 µM	> 46 µM	inactive	inactive	–	–	–	–	–
COCCn1c(=O)c(-c2cc(F)cc(F)c2)nc2cnc(OCc3ccccc3)nc21	> 11.4 µM	8.07%	-6.33%	-6.5%	> 9.22 µM	> 46 µM	inactive	inactive	inactive	–	–	–	–
COCCn1c(=O)c(-c2ccc(OC)cc2)nc2cnc(Oc3ccc(OC)cc3)nc21	> 11.4 µM	-20.1%	18%	-7.21%	> 9.22 µM	> 46 µM	inactive	inactive	inactive	–	–	–	–
O=c1c(-c2ccc(Cl)cc2)nc2cncnc2n1Cc1ccccc1	> 11.4 µM	-10.4%	-17%	-3.39%	> 9.22 µM	> 46 µM	inactive	inactive	inactive	inactive	-4.75%	–	–
Cn1c(=O)c(-c2cc(F)cc(F)c2)nc2cnc(Oc3cccc(Cl)c3)nc21	> 11.4 µM	-16%	-4.07%	7.63%	> 9.22 µM	> 46 µM	inactive	inactive	inactive	–	–	–	–
COc1cccc(Cn2c(=O)c(-c3cccs3)nc3cnc(Nc4ccccc4)nc32)c1	> 11.4 µM	-5.18%	-18.8%	-0.21%	> 9.22 µM	> 46 µM	inactive	inactive	inactive	–	–	–	–
COc1ccc(-c2nc3cnc(OC)nc3n(C3CC3)c2=O)cc1	> 11.4 µM	-14.2%	-0.173%	2.68%	> 9.22 µM	> 46 µM	inactive	inactive	inactive	inactive	–	–	–
O=c1c(-c2ccccc2)nc2cncnc2n1Cc1ccc(F)cc1	> 11.4 µM	-20%	-1.65%	-6.53%	> 9.22 µM	> 46 µM	–	inactive	inactive	–	–	–	–
O=S(=O)(c1ccccc1)N1CCC2(CCCN(C(c3ccccc3)c3ccccc3)C2)CC1	> 11.4 µM	-2.18%	-9.54%	-3.12%	–	> 46 µM	inactive	inactive	inactive	inactive	–	2 µM (active)	501 nM (active)
N#Cc1cccc(NC(=O)N2CCC3(CC2)CCN(C(=O)c2cnccn2)CC3)c1	> 11.4 µM	-8.55%	-3%	2.13%	–	> 46 µM	inactive	inactive	inactive	–	–	–	–
N#Cc1ccc(CN2CC[C@@]3(CCCN(C(=O)c4ccco4)C3)C2)cc1	> 11.4 µM	0.694%	-6.92%	12.6%	–	> 46 µM	inactive	inactive	inactive	–	–	–	–
COCC(=O)N1CCC2(CCN(Cc3cc(C(F)(F)F)cc(C(F)(F)F)c3)CC2)CC1	> 11.4 µM	4.92%	-3.18%	8.32%	–	> 46 µM	inactive	inactive	inactive	–	–	–	–
COc1ccc(C(=O)N2CCC[C@@]3(CCN(Cc4nccs4)C3)C2)cc1	> 11.4 µM	-5.52%	-6.27%	-1.52%	–	> 46 µM	inactive	inactive	inactive	–	–	–	–
COc1ccc(NC(=O)N2CC[C@@]3(CCCN(C(=O)c4cccc(F)c4)C3)C2)cc1	> 11.4 µM	-11.4%	6.04%	-0.331%	–	> 46 µM	inactive	inactive	inactive	inactive	–	–	–
COC(=O)N1CCC[C@@]2(CCN(Cc3nccs3)C2)C1	> 11.4 µM	1.72%	14.9%	-4.13%	–	> 46 µM	inactive	inactive	inactive	–	–	–	–
O=C(Nc1ccccc1)N1CCCC2(CCN(C(=O)c3csnn3)CC2)C1	> 11.4 µM	-9.89%	-7.97%	-7.07%	–	> 46 µM	inactive	inactive	inactive	inactive	–	–	–
O=C(c1cccc(F)c1)N1CCC2(CC1)CN(c1ccccc1)C2	> 11.4 µM	-0.575%	6.14%	-1.57%	–	> 46 µM	inactive	inactive	inactive	7.94 µM (active)	–	inactive	–
O=C(c1cccc(F)c1)N1CCC2(CC1)CN(C(c1ccccc1)c1ccccc1)C2	> 11.4 µM	16.8%	-27.5%	-17.5%	–	> 46 µM	inactive	inactive	inactive	–	–	–	–
O=C(c1csnn1)N1CCC2(CCCN(c3ncccn3)C2)CC1	> 11.4 µM	5.51%	2.44%	1.38%	–	> 46 µM	inactive	inactive	inactive	–	–	–	–
N#Cc1cccc(NC(=O)N2CC[C@@]3(CCCN(C(=O)c4csnn4)C3)C2)c1	> 11.4 µM	-20.4%	10.2%	-5.12%	–	> 46 µM	inactive	inactive	inactive	–	–	–	–
COc1ccc(C(=O)N2CCC3(CC2)CCN(c2cccc(-c4ccccc4)c2)CC3)cc1	> 11.4 µM	10.6%	-6.4%	-19%	–	> 46 µM	inactive	inactive	inactive	–	–	–	–
CS(=O)(=O)N1CCC2(CCCN(Cc3cc(C(F)(F)F)cc(C(F)(F)F)c3)C2)CC1	> 11.4 µM	20%	-14.4%	5.1%	–	> 46 µM	inactive	inactive	inactive	–	–	–	–
O=C(Nc1cccc(F)c1)N1CCCC2(CCN(C(=O)c3csnn3)CC2)C1	> 11.4 µM	-12.3%	-19.5%	-9.38%	–	> 46 µM	inactive	inactive	inactive	–	–	–	–
COCC(=O)N1CCC[C@@]2(CCN(Cc3nccs3)C2)C1	> 11.4 µM	-2.92%	0.146%	4.7%	–	> 46 µM	inactive	inactive	inactive	inactive	–	–	–
COc1ccc(C(=O)N2CCC3(CCCN(c4ccccn4)C3)CC2)cc1	> 11.4 µM	-4.8%	-8.78%	-3.02%	–	> 46 µM	inactive	inactive	inactive	–	–	–	–
O=C(c1ccncc1)N1CCC2(CCCN(c3ccc(-c4ccccc4)cc3)C2)CC1	> 11.4 µM	-6.85%	14.6%	-6.26%	–	> 46 µM	inactive	inactive	inactive	–	–	–	–
O=S(=O)(c1ccccc1)N1CCC2(CCN(c3ccccc3)CC2)CC1	> 11.4 µM	6.91%	-1.26%	-14.2%	–	> 46 µM	inactive	inactive	inactive	inactive	–	–	–
